The sample as a whole holds a higher share of hits than the screen did.
NPSR antag – neuropeptide S receptor (human) antagonism, cAMP; 220,000 tested, 1% active; Potency, µM (highest dose often 38.3 µM), for inactives: top-dose activity change, negative = inhibition, most hits filed as inhibitors; CHO-NPSR cells, cAMP TR-FRET, antagonist mode; also: nearly all actives have a fitted effect of over 50% in size
Target sequence (Q6W5P4 whole entry, looked up): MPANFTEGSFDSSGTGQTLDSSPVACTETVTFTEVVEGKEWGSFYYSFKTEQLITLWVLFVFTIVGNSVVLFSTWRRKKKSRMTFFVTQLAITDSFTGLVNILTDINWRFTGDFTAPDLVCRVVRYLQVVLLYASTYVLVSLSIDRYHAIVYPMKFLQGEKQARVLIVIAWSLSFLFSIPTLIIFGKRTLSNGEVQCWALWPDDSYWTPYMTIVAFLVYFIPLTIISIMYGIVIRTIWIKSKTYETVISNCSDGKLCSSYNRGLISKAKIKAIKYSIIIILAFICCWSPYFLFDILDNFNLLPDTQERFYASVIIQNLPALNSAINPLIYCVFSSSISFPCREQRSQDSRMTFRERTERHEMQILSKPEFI
ERK EGF inh – blocks ERK signaling stimulated by EGF; AID 1454; 130,000 tested, 0.41% active; HEK293-V1b, EGF-stimulated phospho-ERK AlphaScreen; Potency, µM (series often up to 11.5 µM), without a hit: at the highest dose activity change, negative = inhibition, most hits filed as inhibitors;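 also: plate controls were stimulated vehicle wells for no effect and unstimulated vehicle basal for full effect; nearly all actives have a fitted effect of over 55% in size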
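HEK293 cells stably expressing V1b receptor, serum-reduced (1% FBS) overnight, pretreated 30 min with compound, then stimulated 5 min with 25 nM EGF; phospho-ERK detected by AlphaScreen SureFire. AC50 from Hill fits, normalized to DMSO and EGF.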
* marks the source's active call; other numbers are inactive results; ? = inconclusive; . = no result shown; [ ] = dose if it differs, or a comment. Calls follow the shape of the dose curve; as a rule, active = well fitted curve in the direction sought with a large enough effect; inconclusive = small, poorly fitted or top-dose-only effect, or another doubt; inactive = no such curve, though single readings can be large; an effect the other way counts as inactive or inconclusive. Unless noted, % is scaled to controls: 0 for no effect and ±100 for the full control effect; potency is read from the fitted curve at half-maximal effect.

SMILES	NPSR antag	ERK EGF inh
CCCC(NS(=O)(=O)c1ccc(C)cc1)C(=O)O (stereo not drawn)	0%[46.1 µM]	.
COc1cc2ncnc(NCc3cccs3)c2cc1OC	11%	2.5µM*
c1ccc(-c2csc3ncnc(NCC4COc5ccccc5O4)c23)cc1 (stereo not drawn)	-30%	14µM*
CC1=CC(=O)C=C(C)C1=NOS(=O)(=O)c1ccccc1	7.9µM*	.
COc1ccccc1CNCC(=O)N1CC(=O)Nc2ccccc21	8%	2%
COc1ccc(-c2csc(NC(=O)c3ccccc3C(=O)O)n2)cc1	7%	5%
O=C(CCCn1c(=O)[nH]c2ccccc2c1=O)Nc1ccc(F)cc1	1%	7%[57.5 µM]
O=C(Nc1ccccc1N1CCN(C(=O)c2ccccc2)CC1)c1cccc(Cl)c1	-58%	-7%[57.5 µM]
COc1ccc(-[n+]2c(C)cc(/C=C3\Sc4ccccc4N3C)cc2C)cc1	?	-4%
COC(=O)c1ccc(C(NC(=O)OCc2ccccc2)/C(=C/[C@@H](C)C(=O)NCc2ccncc2)c2cccnc2)cc1 (stereo partly drawn)	.	-14%
COC(=O)c1cc(=O)n(CCc2ccc(OC)cc2)c(=Nc2ccc(F)c(Cl)c2)s1	-10%[46.1 µM]	.
CCOC(=O)c1sc2nc3c(SCCC#N)cc(C(=O)c4cc(F)ccc4O)cn3c(=O)c2c1C	-15%	12%
CCOc1ccc(CCNC(=O)CSc2cc(=O)n(CC)c3ccccc23)cc1OCC	-7%	2%
COC(=O)c1sc(NC(=S)NC(=O)c2cccc(C)c2)nc1C	-26%	11%
O=Cc1cn(-c2ccccc2)nc1-c1ccncc1	-8%	4%
CCN(CC)CCn1c(-c2ccccc2)nc2c(NCc3ccccc3)nc(C)nc21	.	5%
Cc1[nH]c2ccccc2c1CCN(Cc1cccnc1)C(=S)Nc1ccc(F)cc1	7.9µM*	-18%
CN(C(=O)Cn1cccc1C1=NC(c2ccccc2)CO1)c1ccccc1 (stereo not drawn)	-14%	-2%
Cc1cccc(Nc2nc(NCc3ccco3)c3ccccc3n2)c1	?	28µM*
CC1CN(Cc2ccccc2Cl)CC(C)O1 (stereo not drawn)	-1%[46.1 µM]	.
COc1ccccc1/C=N\Nc1ccccc1[N+](=O)[O-]	5%	10µM*
Cc1ccc(/C=C2\Oc3c(ccc(O)c3CN3CCN(C)CC3)C2=O)cc1	7.9µM*	-7%
Oc1ccc(N=Nc2cccc(C(F)(F)F)c2)cc1C=Nc1ccc(N2CCOCC2)cc1	7.9µM*	-1%
O[C@@H](c1ccccc1)C1CCN(CCc2ccccc2)CC1	.	-11%
CSc1ccccc1NC(=O)C(=O)c1c[nH]c2ccccc12	-36%	-1%
SMILES	NPSR antag	ERK EGF inh
COc1ccc(C(=O)/C(=C\c2ccco2)N2C=CC=CC2=C(C#N)C#N)cc1	-26%[46.1 µM]	.
CCCCCCCCn1ccc(=N)cc1	-20%	-5%[57.5 µM]
Cc1ccc(S(=O)(=O)Nc2ccc(NC(=O)Nc3cccc(C(F)(F)F)c3)cc2)cc1	?	7%
Cc1ccc(N=Nc2ccc(O)c3ncccc23)cc1C	-23%	-6%
Nc1c2ccccc2nc2ccccc12	26%	10%
COc1ccc(CNCCC2(Cc3ccccc3)CC(C)N(C)CC2C)cc1OC (stereo not drawn)	-7%	-9%
O=C(NC(Nc1nc2ccc([N+](=O)[O-])cc2s1)(C(F)(F)F)C(F)(F)F)c1ccccc1Cl	7.9µM*	-4%
OC1(c2ccc(Br)cc2)CN(c2ccccc2)C2=[N+]1CCS2 (stereo not drawn)	-35%	1%
COc1cc(/C=C(/C(=O)c2cccs2)c2nc3ccccc3[nH]2)cc(OC)c1O	13µM*	.
COc1cccc2cc(C(=O)C3=C(O)C(=O)N(Cc4ccco4)C3c3cccnc3)oc12 (stereo not drawn)	7.9µM*	.
COC(=O)c1sc(NC(=O)CCCn2nc([N+](=O)[O-])cc2C)c(C(=O)OC)c1C	3%	0%
CCN(c1ccccc1)S(=O)(=O)c1ccc(Cl)c(NC(=O)CN(C)C2CCN(C)CC2)c1	-34%	-7%[57.5 µM]
COc1cccc(C2C(C(=O)c3cc4ccccc4o3)=C(O)C(=O)N2c2cc(C)on2)c1OC (stereo not drawn)	3.2µM*	.
COc1cc(/C=C2\C(=O)ON=C2c2ccccc2)cc(Cl)c1O	7.9µM*	-4%
Nc1nc(COc2ccc(F)cc2Cl)nc(N2CCCCC2)n1	-36%	3%
O=[N+]([O-])c1cc(-n2cccc2)ccc1N1CCOCC1	14%	28µM*
CC1=C/C(=N\NC(=S)Nc2cccnc2)CC(C)(C)C1	1.3µM*	6%
CO[C@H]1C=CO[C@@]2(C)Oc3c(C)c(O)c4c(O)c(c(C=NN5CCN(C)CC5)c(O)c4c3C2=O)NC(=O)C(C)=CC=C[C@H](C)[C@H](O)[C@@H](C)[C@@H](O)[C@@H](C)[C@H](OC(C)=O)[C@@H]1C	-58%	?
Fc1ccc(COc2ccccc2-c2ccnc3ncnn23)cc1	-11%	-1%
O=C(CCSCc1ccccc1Cl)NC1CCCCC1	-16%	-3%
CC1(C)CC(=O)C2=C(C1)OC1=C(C(=O)CC(C)(C)C1)C2c1ccc(O)c([N+](=O)[O-])c1	-31%	-8%
FC(F)(F)Oc1ccc(NC(=S)Nc2ccc(OC(F)(F)F)cc2)cc1	-28%	1%[57.5 µM]
CC[C@H](C)C(=O)O[C@H]1CCC=C2C=C[C@H](C)[C@H](CC[C@@H]3C[C@H](O)CC(=O)O3)[C@H]21	.	-1%
COc1ccc(S(=O)(=O)N2CCCC2)c(Cl)c1Cl	-6%	2%
COCC(=O)O[C@]1(CCN(C)CCCc2nc3ccccc3[nH]2)CCc2cc(F)ccc2[C@@H]1C(C)C	10µM*	10%
SMILES	NPSR antag	ERK EGF inh
CCOc1ccc(N2C(=O)/C(=C\c3ccc(O)c(OC)c3)S(=O)(=O)C2c2cccc([N+](=O)[O-])c2)cc1 (stereo not drawn)	-35%	-1%
CC(=O)N1CCN(c2ccccc2NC(=O)Cc2ccc(Cl)cc2)CC1	-23%	-8%
COc1ccc2[nH]c3c(N4CC(C)OC(C)C4)ncnc3c2c1 (stereo not drawn)	-12%[46.1 µM]	.
CC(=S)/C=C1\Sc2ccccc2N1C	-14%[46.1 µM]	.
O=C(Nc1cc(S(=O)(=O)N2CCOCC2)ccc1N1CCCC1)c1ccc2c(c1)S(=O)(=O)c1ccccc1C2=O	-6%	-3%
Cc1ccc(-c2nc(Nc3ccc(N4CCOCC4)cc3)c3ccccc3n2)cc1	13µM*	?
O=c1c(C(c2ccccc2)c2c(O)sc3ccccc3c2=O)c(O)sc2ccccc12	10µM*	?
Cc1cccc2cc(/C=N/NC(=O)c3ccccc3O)c(Cl)nc12	-27%	20µM*
COc1ccc(S(=O)(=O)Nc2cc(C(C)C)c(O)cc2C)cc1	-24%[46.1 µM]	.
COC(=O)CS(=O)(=O)c1nnc([C@H](Cc2ccccc2)NC(=O)OC(C)(C)C)o1	7.9µM*	.
COc1ccc2nc(NC(=O)CCc3nc(-c4ccccc4F)no3)sc2c1	6%[7.67 µM]	.
Cc1ccccc1OCC(=O)Nc1sc(C(=O)Nc2cccc(C)c2C)c(C)c1C#N	4µM*	.
Cc1ccc2c(C(=O)N3CCN(c4ccccc4)CC3)cc(-c3cccnc3)nc2c1C	-48%	-7%
CS(=O)(=O)c1ccc(CNC(=O)[C@@H]2C[C@H]2[C@@H](NP(=O)(c2ccccc2)c2ccccc2)c2ccccc2)cc1	.	14%
C=CCN1C(=O)S/C(=C/c2ccc(Sc3nc4ccccc4[nH]3)o2)C1=O	6%	25µM*
CCOC(=O)c1cnc(-n2nc(C)cc2C)nc1NC1CCCC1	1.3µM*	?
CCOC(=O)C1(Cc2cccc(OC)c2)CCCN(C(=O)CCc2cccnc2)C1 (stereo not drawn)	4%	6%
CN(C)CCNc1oc(/C=C/c2ccccc2)nc1C#N	10µM*	-5%
COC(=O)[C@H]1C[C@@H]1[C@H](NC(C)=O)c1ccccc1	.	10%

Source: PubChem BioAssay
